Shown are actives, neighbours in structure and some others; about 6.3% of the full set was active somewhere.
MPTP block: permeability transition pore inhibition | actives 1.4% (n = 360,000) | isolated mouse mitochondria, Ca2+ swelling absorbance, 30 min | inhibition, % at 10 µM;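 active means inhibition of 50% or more, scaled per plate between neutral and stimulator controls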;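 further: 0% = DMSO wells given calcium and 100% = 1 mM EGTA wells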
tim10-1 inh: inhibits growth of tim10-1 mutant yeast; S. cerevisiae tim10-1 ts strain growth, BacTiter-Glo, 24 h; inhibition, % at 20 µM; actives 2.2% (n = 330,000); AID 463190;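 active means inhibition of at least 40%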;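 further: mutant grown at 25 °C; 0% = DMSO wells with yeast and 100% = wells holding no yeast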
TIM10 inh: inhibits growth of TIM10 yeast strain. S. cerevisiae TIM10 strain growth, BacTiter-Glo luminescence, 24 h. inhibition, % at 10 µM. actives 1.4% (n = 330,000). AID 463195;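 active means inhibition of 40% or more at the single tested concentration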;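 further: wild-type TIM10 isogenic control strain grown at permissive 25 °C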
Mdm2-MdmX inh: inhibitors of human Mdm2/MdmX interaction. AID 485346. SaOS-2 split-luciferase Mdm2/MdmX complementation, luminescence. actives 3% (n = 330,000). inhibition, % at 8 µM;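 active means inhibition of at least 50% at 8 µM in the primary screen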
Target sequence (O15151 whole entry, looked up): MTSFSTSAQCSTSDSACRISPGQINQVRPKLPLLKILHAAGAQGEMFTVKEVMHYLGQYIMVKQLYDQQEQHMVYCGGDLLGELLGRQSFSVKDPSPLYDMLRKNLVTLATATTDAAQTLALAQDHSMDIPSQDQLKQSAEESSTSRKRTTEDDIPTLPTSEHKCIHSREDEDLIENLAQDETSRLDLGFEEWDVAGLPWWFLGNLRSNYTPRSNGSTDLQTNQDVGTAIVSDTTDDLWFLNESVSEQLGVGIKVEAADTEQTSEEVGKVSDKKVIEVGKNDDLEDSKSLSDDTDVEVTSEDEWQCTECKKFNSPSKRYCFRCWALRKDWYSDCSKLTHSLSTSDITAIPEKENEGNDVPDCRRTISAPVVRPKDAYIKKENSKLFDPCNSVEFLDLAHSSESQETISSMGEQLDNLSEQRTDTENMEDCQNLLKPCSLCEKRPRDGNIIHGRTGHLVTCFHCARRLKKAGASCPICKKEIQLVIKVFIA
Target sequence (Q00987 whole entry, looked up): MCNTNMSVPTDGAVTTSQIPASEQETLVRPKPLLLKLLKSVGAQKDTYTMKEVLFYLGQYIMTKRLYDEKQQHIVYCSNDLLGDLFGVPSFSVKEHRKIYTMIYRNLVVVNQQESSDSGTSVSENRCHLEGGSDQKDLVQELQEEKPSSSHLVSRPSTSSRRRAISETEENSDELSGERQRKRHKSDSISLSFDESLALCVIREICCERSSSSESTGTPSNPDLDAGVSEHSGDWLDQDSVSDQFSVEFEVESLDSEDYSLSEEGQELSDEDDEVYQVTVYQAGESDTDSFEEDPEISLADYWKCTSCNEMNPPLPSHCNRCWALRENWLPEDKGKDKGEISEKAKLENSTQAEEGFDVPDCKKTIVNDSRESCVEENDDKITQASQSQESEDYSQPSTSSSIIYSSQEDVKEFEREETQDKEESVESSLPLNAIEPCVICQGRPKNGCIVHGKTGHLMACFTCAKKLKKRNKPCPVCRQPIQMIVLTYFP
tim23-1 inh: tim23-1 yeast growth inhibition; actives 1.3% (n = 330,000); S. cerevisiae tim23-1 growth, BacTiter-Glo luminescence, 24 h; AID 463212; inhibition, % at 20 µM;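 active means growth inhibition of the mutant yeast at or above 50%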;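 further: temperature-sensitive mutant grown at 25 °C; plate controls were DMSO-treated mutant yeast for no effect and medium wells lacking yeast for full effect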
Mdm2-MdmX conf: confirmation of human Mdm2/MdmX interaction inhibitors. actives 55% (n = 10,000). Mdm2-MdmX binding, luminescent assay. AID 489028. inhibition, % at 8 µM. shares compounds with Mdm2-MdmX inh; in the data active means inhibition above about 40%
FLuc counter: full-length luciferase inhibition in Mdm2/MdmX counter-screen | shares compounds with Mdm2-MdmX inh | SaOS-2 full-length luciferase counterscreen, luminescence | inhibition, % at 8 µM | actives 77% (n = 6,200) | AID 504607;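 active means mean inhibition at 8 µM reaching about 37%, which flags the compound as non-specific, limit read from the data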;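 further: p53-null SaOS-2 cells with luciferase driven by a doxycycline-inducible promoter; compound on cells about two nights before reading with doxycycline added after day one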
Numbers without * were called inactive; nt = not tested or not shown.

SMILES	MPTP block	tim10-1 inh	TIM10 inh	Mdm2-MdmX inh	tim23-1 inh	Mdm2-MdmX conf	FLuc counter
CC(=O)c1ccc(Nc2nc(C(N)CCc3ccccc3)cs2)cc1 (centres undefined)	2	nt	nt	nt	nt	nt	nt
CS(=O)(=O)c1nc(-c2cccs2)cc(C(F)(F)F)n1	nt	23	35	100*	6	99*	1
O=C(Nc1cccc(-c2csc(Nc3ccccc3)n2)c1)c1cc([N+](=O)[O-])cc(C(F)(F)F)c1	7	8	9	1	12	nt	nt
CC(C)Cc1ccc(C(C)C(N)=Nc2ccc(O)cc2)cc1 (centres undefined)	0	-12	-43	46	-40	nt	nt
Cc1nn(CC(=O)NCCCN2CCC(N3CCCCC3)CC2)c(=O)c2cc(-c3ccccc3)nn12	-1	-22	-10	95*	-62	53*	56*
Cc1cccc(CN2CCC(CNC(=O)CSc3cc(=O)n(C)c4cc(Cl)ccc34)CC2)c1	0	3	-19	65*	2	42*	67*
COc1cc(OC)c(NC2=CC(=O)C(=O)c3ccccc32)cc1Cl	4	10	-3	70*	2	66*	46*
COC(=O)c1c(NC(=O)COC(=O)c2ccc(NC(=O)CC#N)cc2)sc2c1CCCCC2	7	4	2	64*	-12	2	nt
CCNc1cc(N2CCCC2)ccc1[N+](=O)[O-]	0	4	8	51*	13	9	nt
CCCCCCCCN1C(=O)[C@H](CC(=O)N2CCSCC2)C[C@@]2(C(=O)OC)CC(C)(C)CC=C12	11	nt	nt	nt	nt	nt	nt
O=C(NC1CCCCC1)c1n[nH]c2c1CCCCC2	-1	3	4	71*	30	69*	65*
COc1cccc(C(O)c2nc(-c3ccccc3)cs2)c1 (centres undefined)	0	nt	nt	nt	nt	nt	nt
CN(C)c1ccc(NC(=O)CSc2nc(C3CC3)nc3ccccc23)cc1	-2	-1	10	79*	9	44*	54*
Cc1ccc(-c2cc(C(=O)N3CCN(c4ccccc4O)CC3)c3ccccc3n2)cc1	2	-4	12	57*	2	32	nt
CC(C)(C)C(=O)/C(=C/c1ccncc1)n1cncn1	1	40	32	100*	20	100*	51*
CC(=O)CSc1nc(N)c(C#N)c(-c2cccs2)c1C#N	0	23	14	52*	-3	37	41*
Cc1ccc(NC(=O)c2cc(-c3cc(Cl)ccc3O)n[nH]2)cc1C	5	-1	1	18	-2	nt	nt
O=C1c2cccc3cc(Br)cc(c23)C(=O)N1Nc1ccc(Br)cc1	1	2	-2	73*	-20	63*	74*
CCc1c(C)c(C#N)c2nc3ccccc3n2c1NC	1	-4	4	17	2	nt	nt
COc1ccc(CN(C)C(=O)c2cc(-c3ccccc3)nc3ccc(C)cc23)c(OC)c1OC	-1	24	9	65*	33	31	nt
Cc1csc2nc(O)c(C(=O)NCCCN3CCCC3=O)c(=O)n12	-2	1	-12	-15	4	nt	nt
CC1(C)Cc2c(sc(NC(=O)c3ccc4ncsc4c3)c2C(N)=O)C(C)(C)N1	0	26	-4	75*	11	27	nt
Cc1cc(Br)ccc1SCC(=O)OC/C(O)=C(\C#N)c1nc2ccccc2[nH]1	3	0	-31	83*	-34	-2	nt
CCN1C(=O)c2cccc3c(S(=O)(=O)Nc4ccccc4)ccc1c23	2	3	15	81*	4	73*	70*
Cc1ccc(-n2cnc3c(=O)[nH]cnc32)cc1	0	nt	nt	nt	nt	nt	nt
SMILES	MPTP block	tim10-1 inh	TIM10 inh	Mdm2-MdmX inh	tim23-1 inh	Mdm2-MdmX conf	FLuc counter
CCCCCCN1CCN(C2CN(Cc3cn(Cc4ccc(C)cc4)nn3)S(=O)(=O)C2)CC1 (centres undefined)	1	nt	nt	nt	nt	nt	nt
Cn1nnnc1SCC(=O)N1CCc2ccccc2C1	-2	12	10	-25	-5	nt	nt
Cc1cccc(/C=C(\C#N)C(=O)Nc2ccccn2)c1	0	40	26	18	43	nt	nt
C[C@H]1COc2cccc(N3CCC[C@@H]3CO)c2S(=O)(=O)N1	1	nt	nt	nt	nt	nt	nt
Cc1cn([C@H]2C[C@H](O)[C@@H](CCC(=O)NCc3ccco3)O2)c(=O)[nH]c1=O	1	nt	nt	nt	nt	nt	nt
O=c1nc(Nc2ccc(OCc3ccccc3)cc2)sc2ncccc12	2	11	-4	69*	3	82*	23
COc1ccc(-c2cc(C(=O)Nc3ccccc3SC)no2)cc1	0	10	-12	-13	0	nt	nt
Cc1ccn2c(NC3CCCCC3)c(-c3cccc(SC4CCCCC4)c3)nc2c1	14	39	29	91*	25	0	nt
COc1ccccc1N=C1SC(C(=O)Nc2cccc(Cl)c2Cl)C(N)=C1C(N)=O (centres undefined)	2	28	-1	56*	15	52*	67*
O=C1Nc2cc(C(=O)NCCCN3CCOCC3)ccc2S/C1=C/c1cccc(Cl)c1	2	-6	-2	73*	4	2	nt
COc1ccc(OC)c(Nc2nc(-c3c(C)nc4ncccn34)cs2)c1	0	-2	-9	76*	7	34	85*
CC(C)(C)NC(=O)CC1C[C@H](C(=O)N2CCCCC2)[C@@]2(CCc3ccccc3)c3[nH]c4ccccc4c3CCN2C1=O (some centres undefined)	0	11	0	62*	15	50*	70*
OCc1cccc(-c2cnc3c(Nc4cccc(OC(F)(F)C(F)F)c4)nccn23)c1	2	nt	nt	nt	nt	nt	nt
Cc1cccc(NC(=O)COc2cccc3c2CCNC3=O)c1	0	nt	nt	nt	nt	nt	nt
Cc1ccc(S(=O)(=O)N(C)C)cc1NC(=O)CN1C(=O)NC2(CCc3ccccc32)C1=O (centres undefined)	0	nt	nt	nt	nt	nt	nt
Oc1ccc(Br)c(CN2CCN(c3ncc(Cc4ccccc4)cn3)CC2)c1	4	nt	nt	nt	nt	nt	nt
O=C(CC[C@H]1O[C@@H](n2ccc(=O)[nH]c2=O)[C@H](O)[C@@H]1O)NCC(c1ccccc1)c1ccccc1	0	nt	nt	nt	nt	nt	nt
COc1cccc(NC(=O)CN(C)C(=O)c2cc(-c3ccc(F)cc3)nc3ccccc23)c1	1	31	14	62*	43	34	nt
COc1ccc(-c2cc3nc(-c4ccccc4)cc(N4CCN(C(=O)c5ccccc5)CC4)n3n2)cc1	-1	nt	nt	nt	nt	nt	nt
Cc1nn(-c2ccccc2)c2c1C(c1ccc([N+](=O)[O-])cc1)N1C(=N2)C(=O)Nc2ccccc21 (centres undefined)	0	10	13	22	28	nt	nt

From PubChem
